PubChem BioAssay AID1499 (Sanford-Burnham Center for Chemical Genomics, 2009)
The campaign covered roughly 93,000 compounds. About 65 (0.07%) were called active.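 Rule for the calls: active = 10 µM primary screen giving 50% or more activity, confirmed by 40% or more on retest at that dose; inactive = the rest.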 This excerpt belongs to a sample that is enriched for actives.

biological target: Integrin beta-2 (Homo sapiens) + Integrin alpha-M (Homo sapiens) (UniProt P05107+P11215); test: agonists of integrin CD11b/CD18-fibrinogen binding – K562 cells, luminescence, primary screen (AID 1499); settings: K562 CD11b/CD18 adhesion to fibrinogen, ATPlite luminescence; at 10 µM; stronger effect = higher value
Sequence (P05107 whole entry, looked up, other chains not shown): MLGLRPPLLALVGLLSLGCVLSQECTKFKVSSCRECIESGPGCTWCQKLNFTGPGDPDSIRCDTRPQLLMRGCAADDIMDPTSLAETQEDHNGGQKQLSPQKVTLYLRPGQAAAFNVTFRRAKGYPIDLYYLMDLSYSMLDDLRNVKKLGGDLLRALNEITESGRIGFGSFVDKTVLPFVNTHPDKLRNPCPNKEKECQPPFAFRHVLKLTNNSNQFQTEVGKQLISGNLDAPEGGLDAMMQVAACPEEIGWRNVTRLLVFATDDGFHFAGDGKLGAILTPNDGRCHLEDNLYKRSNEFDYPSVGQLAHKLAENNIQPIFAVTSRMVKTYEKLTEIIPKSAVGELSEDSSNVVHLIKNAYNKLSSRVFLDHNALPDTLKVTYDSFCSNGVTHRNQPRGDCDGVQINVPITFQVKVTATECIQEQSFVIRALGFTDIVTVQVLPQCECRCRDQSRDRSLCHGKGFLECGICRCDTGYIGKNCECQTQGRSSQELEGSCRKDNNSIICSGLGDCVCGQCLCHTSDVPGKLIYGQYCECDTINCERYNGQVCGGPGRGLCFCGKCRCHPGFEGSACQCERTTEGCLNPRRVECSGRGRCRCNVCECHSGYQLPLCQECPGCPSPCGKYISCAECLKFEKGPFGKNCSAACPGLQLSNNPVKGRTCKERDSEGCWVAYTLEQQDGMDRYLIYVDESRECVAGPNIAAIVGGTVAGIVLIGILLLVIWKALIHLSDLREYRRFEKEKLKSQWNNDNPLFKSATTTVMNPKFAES

activation, inactive:
Cc1cc(Br)ccc1SCC(=O)OCC(=O)NCc1ccc2c(c1)OCO2 4.5%
C=CCSc1nc2ccccc2[nH]1 6.8%
O=C(CSc1nc2ccccc2c(=O)n1CCCO)N1CCc2ccccc21 2.1%
CCCC/C(C)=N/NC(=O)NC1CCCCC1 -0.9%
O=C(CCCCCNC(=O)c1ccccc1)N/N=C/c1ccccc1 -6.5%
N#Cc1c(NC(=O)c2ccc(N3CCOCC3)c([N+](=O)[O-])c2)sc2c1CCCC2 -0.4%
O=C(CSc1nc2ccccc2[nH]1)Nc1nc(-c2ccccc2)c(-c2ccccc2)o1 -6.7%
CCOC(=O)C1CCN(c2ccc(C(=O)O)cc2[N+](=O)[O-])CC1 -3.3%
COc1cc(C(=O)NCc2nnc(SCC(=O)Nc3nc4ccc(C)cc4s3)o2)cc(OC)c1OC 10.4%
COc1ccc(NS(=O)(=O)c2ccc(NC(=S)NC(=O)/C=C/c3ccc(C)cc3)cc2)nn1 3.8%
Cc1ccc(NC(=O)CN(C)Cc2ccc(F)cc2)c([N+](=O)[O-])c1 -1%
COc1ccc(C(=O)OCC(=O)NC(=O)CCSc2ccccc2)cc1 0.6%
CN(Cc1cccs1)C(=O)Cc1c[nH]c2ccccc12 -1.9%
CC(C)(C)c1ccc(C(=O)NCc2nnc(SCC(=O)N3CCCc4ccccc43)n2-c2ccccc2)cc1 -4.7%
CCOc1ccc(CCNC(=O)CSc2cc(=O)n(C)c3ccc(Cl)cc23)cc1OCC 0.6%
CC(C)[C@H](NC(=O)c1ccc(F)cc1)C(=O)OCC(=O)NC(=O)c1cccn1C 25.8%
CCCc1c(C)nc2c(Br)cccc2c1Cl 2.4%
CN(Cc1ccccc1)C(=O)COC(=O)c1ccccc1Nc1ccccc1 -2.4%
O=C(COC(=O)c1cc2c(s1)CCCC2)NCc1ccccc1Cl -0.1%
CC(Sc1nc2cc(Cl)ccc2s1)C(=O)Nc1ccc2c(c1)OCO2 (configuration not stated) 0.6%
COc1ccc(NC(=O)CN2C(=O)C(c3ccccc3)=NC23CCCCCC3)cc1OC -1.4%
COc1ccc([N+](=O)[O-])cc1NC(=O)C(C)OC(=O)C1c2ccccc2Oc2ccccc21 (configuration not stated) -2.2%
COc1ccccc1OCCC(=O)OCC(=O)NCc1ccccc1 3.3%
Cc1cccc(CC(=O)N2CCN=C2SCc2ccc([N+](=O)[O-])cc2)c1 5.7%
COc1ccc(Br)cc1CN(C)CC(=O)Nc1cc([N+](=O)[O-])ccc1OC -0.1%
CCCOC(=O)c1c(NC(=O)c2cnn3c2NC(c2ccccc2)CC3C(F)(F)F)sc2c1CCCC2 (configuration not stated) 62.7%
CCc1nnc(NC(=O)[C@@H](NC(=O)c2cccc(C)c2)C(C)C)s1 -1.2%
CSCC[C@H](NC(=O)OC(C)(C)C)C(=O)N/N=C/c1cc2ccc(C)cc2nc1Cl 1.8%
Cc1ccc(-c2csc(NC(=O)c3cccs3)n2)cc1 3.8%
COc1ccc(-c2csc(NC(=O)COC(=O)Cc3ccc(Cl)cc3Cl)n2)cc1 -1.1%
Cc1c(Cl)cnc(NC(=O)COC(=O)c2ccc(S(=O)(=O)NCc3ccco3)cc2)c1Cl 12.8%
CC(C)CCSc1ncnc2c1oc1nc3c(cc12)COC(C)(C)C3 6.2%
CCOC(=O)c1c(NC(=S)Nc2ccccc2C)sc2c1CCC2 2.8%
Cc1cc(C)c(NC(=S)N2CCCC2C(=O)O)c(C)c1 (configuration not stated) -3.4%
O=C(N/N=C/c1cccc([N+](=O)[O-])c1)C1CC(=O)N(c2ccc(Br)cc2)C1 (configuration not stated) -1.9%
CCOC(=O)c1cnc2ccc(F)cc2c1Nc1ccc2c(c1)OCCO2 4.3%
COCCn1c(=NC(=O)c2ccccc2[N+](=O)[O-])sc2cc(S(C)(=O)=O)ccc21 2%
Cc1nn(C)c(Oc2ccccc2)c1CCNS(=O)(=O)c1ccc(F)cc1 4.8%
COc1ccc(/C(N)=N/OC(=O)Cc2ccccc2)cc1 -3.3%
Cc1ccc(S(=O)(=O)C2C(=O)NC3(C)CC2c2ccccc2O3)cc1 (configuration not stated) 0.7%
CCOc1ccc(NC(=S)NC(=O)/C=C/c2ccc(OC)cc2)c([N+](=O)[O-])c1 34.7%
O=C(Oc1ccc([N+](=O)[O-])cc1)c1ccc(Cl)c(S(=O)(=O)N2CCCCC2)c1 -4.7%
CCc1nnc(NC(=O)C2CC(=O)N(c3ccc4c(c3)OCCO4)C2)s1 (configuration not stated) 5%
Cc1ccc(NC(=O)NC(=O)CSc2nnc(-c3ccc(OC(F)F)cc3)n2N)c(C)c1 -3.1%
CCCCC(O)(CCCC)C(=O)NN(C(=O)CCl)c1ccccc1 3.4%
CC(=O)Nc1ccc(S(=O)(=O)N2CCN(c3ccc([N+](=O)[O-])c(NCCN4CCOCC4)c3)CC2)cc1 8.9%
Cc1c(C(=O)NCCN2C(=O)S/C(=C\c3cccs3)C2=O)cccc1[N+](=O)[O-] 23%
C/C(=N/NC(=O)C1COc2ccccc2O1)c1ccco1 (configuration not stated) 1.2%
O=C(CCCCn1c(=O)[nH]c2ccccc2c1=O)NCc1ccc2c(c1)OCO2 -2%
COc1cc(OC)c(C(=O)OC(C)C(=O)Nc2cc(C(F)(F)F)ccc2Cl)cc1OC (configuration not stated) 4.1%
Cc1ccc(C)c(NC(=S)NCC(c2cccnc2)N2CCOCC2)c1 (configuration not stated) 5%
OCC(CO)(CO)NCc1ccc(-c2ccccc2)cc1 4.4%
Cc1ccccc1NC(=O)CSC1=NCCN1 3.2%
Cc1ccc2[nH]cc(CCNC(=O)c3ccc([N+](=O)[O-])cc3)c2c1 -1.3%
CC(=O)c1ccc(NC(=O)Nc2ccc([N+](=O)[O-])cc2C)cc1 -2.3%
CC(C)N1C(=O)N(c2ccccc2)C(C)(O)CC1(C)C (configuration not stated) 3.2%
CCOCCCNC(=O)C(=O)NCCCOCC -2.3%
O=C(COC(=O)Cc1ccc(F)cc1)Nc1cc(S(=O)(=O)N2CCOCC2)ccc1N1CCCC1 -2.5%
CN1CCN(c2ccc(S(=O)(=O)Nc3ccccc3)cc2[N+](=O)[O-])CC1 -2.2%
O=C1N(c2ccc(Cl)cc2)C(c2ccc(Cl)cc2)N2CCCN12 (configuration not stated) 3.2%
O=C(Nc1ccccc1F)c1ccccc1-c1ccccc1 0.5%
COC(=O)c1ccc(OCC(O)CN(CCO)CC(O)Cn2ccc3ccccc32)cc1 (configuration not stated) 8.9%
COc1ccc2oc(-c3cccc(NC(=O)CSc4ccc(Cl)cc4)c3)nc2c1 13.1%
Cc1csc(=Nc2ccccc2)n1CCO 0.8%
CCc1c(C)sc(NC(=O)/C=C/c2ccc3c(c2)OCO3)c1C(=O)OC 9.1%
Cc1cc(C)c[n+](-c2nc3ccccc3nc2[N-]S(=O)(=O)c2cccs2)c1 2.1%
O=C(Oc1ccccc1Cl)c1ccc(N2CCOCC2)c([N+](=O)[O-])c1 -0.9%
Cc1cc2oc(=O)cc(CN3CCN(S(=O)(=O)c4cccs4)CC3)c2cc1C(C)C -0.5%
Cc1c(Cl)cccc1NC(=O)CC1SC(=NCC2CCCO2)NC1=O (configuration not stated) 2.9%
CCCCNC(=O)CSc1nc2ccc(NC(=O)CSc3nnc(N)s3)cc2s1 -3.6%
CC(=O)Nc1ccc(Nc2c([N+](=O)[O-])cc(S(C)(=O)=O)cc2[N+](=O)[O-])cc1 -0.7%
O=C(Cn1nnc(-c2ccccc2)n1)NCc1ccc2c(c1)OCO2 -1.1%
CCOC(=O)NC(=O)CSc1nnc(SCCC(=O)O)s1 -3.3%
COc1cc(/C=N/NC(=O)CCc2n[nH]c(=O)[nH]c2=O)ccc1O 15.1%
CCCn1c(SCC(=O)Nc2ccc(C)c(S(=O)(=O)N3CCOCC3)c2)n[nH]c1=O -1.4%
CNc1ccc(NC(C)=O)cc1[N+](=O)[O-] 2.9%
O=C(Nc1ccc2c(c1)OCO2)c1ccc(N2C(=O)c3ccccc3C2=O)cc1 23.5%
Cc1ccc2nc(SCc3cn4c(C)cc(C)nc4n3)[nH]c2c1 -2.3%
Cc1ccc(-n2c(SCC(=O)N3c4ccccc4Sc4ccccc43)nnc2-c2ccncc2)cc1 7.2%
COc1ccc([N+](=O)[O-])cc1NC(=O)c1ccc(N(Cc2ccccc2C)S(C)(=O)=O)cc1 0.6%
COc1ccc(Nc2nc(N)nc(CSC(=S)N3CCC(C)CC3)n2)cc1 2.4%
COC(=O)Cc1ccc(NC(=S)NCc2ccccc2)cc1 1.6%
COc1ccc(CN2C(=O)CC(Cc3ccc(C)cc3)C2=O)cc1OC (configuration not stated) -1.2%
CC1CCN(c2ccc(C(=O)NCc3ccc4c(c3)OCO4)cc2[N+](=O)[O-])CC1 0.5%
CCS(=O)(=O)Nc1cccc(-c2cc(-c3ccccc3)c3cc(C)ccc3n2)c1 -5.6%
CN(C)CCCO/N=C(\c1ccccc1)c1ccncc1 3.7%
COc1ccc(NC(=O)c2ccc(C#CC(C)(C)O)cc2)cc1 2.8%

activation, active:
Cc1ccc(-c2nnc(-c3ccc(NC(=O)c4cccs4)cc3)o2)cc1 161%
COCCn1c(C)cc(C2=NNC(=Nc3ccc(F)cc3)SC2)c1C 120%
O=C1N(Cc2ccc3c(c2)OCO3)c2ccccc2C1(O)c1c[nH]c2ccccc12 (configuration not stated) 65.9%
C=CCSc1nc(Cc2ccc(Cl)cc2)nc2ccccc12 69.1%
CC1(C)Cc2nc3sc4c(SCC(=O)NC(c5ccccc5)c5ccccc5)ncnc4c3cc2CO1 93.6%
